This passage reports growth results from PubChem BioAssay (NCI).

Structures are written as SMILES. The panel holds about 83,000 compounds, 20% with a hit somewhere; the sample as a whole holds those more often.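 Cell lines were cultured in 96-well plates, exposed to a single compound concentration, and assessed for percent growth 48 hours later.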 Activity calls are given as the source filed them. The calls were made as follows: active = growth percent below 10; inactive = the rest.

The test system of this assay is MDA-MB-468 breast. Kind of assay: NCI-60 one-dose screen, 48 h (100 = growth as untreated, 0 = no growth, -100 = all killed). Conditions: 10 µM unless noted.
Consider `COc1ccc(-c2cnc3c(-c4cccc5ncccc45)cnn3c2)cc1`, for which the growth is 57.1% (inactive).

For `O=C1c2ccccc2C(=O)c2c(NCCN=Cc3ccccc3O)cccc21`, the growth was 43.8% (inactive).

Turning to `C=C1C(=O)O[C@H]2[C@H]1CC/C(COC(=O)c1cc3cc(Cl)ccc3[nH]1)=C\CC[C@@]1(C)O[C@@H]21`, the growth was -59.6% (active). Next, `Cc1ccc(Cl)cc1N1C(=O)CC(Sc2ccccc2N)C1=O` (stereo not drawn): 108% (inactive); `COc1cc(CNC(=O)CCCC/C=C/C(C)C)ccc1OCc1cn(-c2ccc(C(F)(F)F)cc2)nn1`: 84.8% (inactive). On to `COC(=O)[C@]1(C)CCC[C@]2(C)[C@H]3C[C@@H]4[C@H]5[C@@H]6CC/C(=N\OCC/C(N)=N/O)[C@H]5[C@@]3(CC[C@H]21)CC4(C(C)C)O6`, for which the growth was 64.1% (inactive). Next, `CC(=O)Oc1ccccc1C(=O)Nc1ccc(C(=O)/C=C/c2ccncc2)cc1`: 4.04% (active); `Cc1ccccc1NC(=O)Oc1ccc(Cl)cc1C(=O)c1ccccc1`: 88.2% (inactive). With `CCN(CC)CCCN1C(=O)c2c(c(C)c3c(oc4cc(O)ccc43)c2C)C1=O`, the growth is 102% (inactive). With `Cn1c(=O)c2[nH]c(SCC(=O)Nc3ccc(C(=O)/C=C/c4ccccc4Cl)cc3)nc2n(C)c1=O`, the growth is 76.4% (inactive). With `CCN(CC)CCCCNc1ccc(NCCCCN(CC)CC)c2c1C(=O)c1ccccc1C2=O`, the growth was 106% (inactive).

Regarding `O=C(Nc1ccc(Oc2cccc(Cl)c2)c(Cl)c1)c1cccnc1`, the growth was -9.21% (active). The figure for `NS(=O)(=O)c1ccc(CCn2c(-c3ccc(C(=O)O)cc3)nc(-c3ccccc3)c2-c2ccccc2)cc1` is 112% (inactive).
